Test systems include NCI-H23 lung; NCI-H226 lung; NCI-H322M lung; HOP-62 NSCLC; NCI-H460 lung; HOP-92 NSCLC; NCI-H522 lung; A549/ATCC NSCLC; 786-0 renal; COLO 205 colon; DU-145 prostate; K-562 leukemia; MALME-3M melanoma; MDA-MB-231 breast; RXF 393 renal; SF-268 CNS; SF-295 CNS; SF-539 CNS; UACC-257 melanoma; M14 melanoma.
Holding throughout (experiment): NCI-60 one-dose screen, 48 h (100 = growth as untreated, 0 = no growth, -100 = all killed)
Common to all, as to conditions: 10 µM unless noted

Values joined by “and” are separate entries in the source; they are usually repeats but may differ in a detail not shown here. Identical values can stand only once. Compounds without any hit were thinned out: in the full panel of roughly 83,000, 20% have a hit.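 Single-concentration screen, 48 h exposure, 96-well plates. Endpoint: percent growth. Below 10 = active.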 Active and inactive are the calls of the source.

Consider `Cc1cc(N=Nc2ccc(C)c(N=Nc3cc(C)c(N)cc3N)c2)c(N)cc1N`, for which the growth in the test with NCI-H23 lung is 89.5% (inactive) and 78.4% (inactive); in the test with NCI-H226 lung, 87.5% (inactive) and 95.3% (inactive); in the test with NCI-H322M lung, 92% (inactive) and 91% (inactive); in the test on HOP-62 NSCLC, 60.6% (inactive) and 80.8% (inactive); in the test on NCI-H460 lung, 97.4% (inactive) and 93.2% (inactive); with HOP-92 NSCLC, 66.2% (inactive). For the same compound, the growth with NCI-H522 lung was 89.9% (inactive) and 54.9% (inactive); in the test with A549/ATCC NSCLC it was 95.2% (inactive) and 81% (inactive); in the test on 786-0 renal, 94.5% (inactive) and 102% (inactive); with COLO 205 colon, 92.5% (inactive) and 81.2% (inactive); with DU-145 prostate, 107% (inactive) and 90.9% (inactive); in the test on K-562 leukemia it was 75.9% (inactive) and 34.5% (inactive). Besides, the growth with MALME-3M melanoma is 89.3% (inactive) and 98.5% (inactive); in the test on MDA-MB-231 breast, 68.6% (inactive) and 73.3% (inactive); with RXF 393 renal, 91.1% (inactive) and 89.1% (inactive); in the test on SF-268 CNS, 98.9% (inactive) and 80.7% (inactive); with SF-295 CNS it was 98.6% (inactive) and 66% (inactive); in the test with SF-539 CNS it was 87.9% (inactive) and 99.8% (inactive). In addition, the growth with UACC-257 melanoma was 91.4% (inactive) and 89.9% (inactive); in the test with M14 melanoma it was 90.8% (inactive) and 65.4% (inactive).

For the compound `OC(COc1cccc2ccccc12)CN1CCN(c2ccc(Cl)cc2)CC1` (stereo not drawn), the growth is 84.6% (inactive) and 86.5% (inactive) in the test with NCI-H23 lung; 92.4% (inactive) and 111% (inactive) with NCI-H226 lung; 90% (inactive) and 102% (inactive) with NCI-H322M lung; 96.5% (inactive) and 77.3% (inactive) in the test with HOP-62 NSCLC; 49% (inactive) and 95% (inactive) in the test with NCI-H460 lung; 75.1% (inactive) and 77% (inactive) in the test with HOP-92 NSCLC. Also, the growth in the test with NCI-H522 lung was 109% (inactive) and 85.7% (inactive); in the test on A549/ATCC NSCLC, 71.9% (inactive) and 88.3% (inactive); in the test on 786-0 renal, 80.9% (inactive) and 89.7% (inactive); in the test on COLO 205 colon, 121% (inactive); in the test with DU-145 prostate, 93.1% (inactive) and 122% (inactive); with K-562 leukemia, 66.3% (inactive) and 85% (inactive). Further, the growth with MALME-3M melanoma is 109% (inactive) and 106% (inactive); in the test on MDA-MB-231 breast, 83.6% (inactive) and 112% (inactive); in the test on RXF 393 renal it was -3.89% (active) and 94.8% (inactive); with SF-268 CNS, 91.1% (inactive) and 103% (inactive); in the test on SF-295 CNS, 70.2% (inactive) and 83.2% (inactive); in the test on SF-539 CNS it was 91.3% (inactive) and 102% (inactive). The growth was 114% (inactive) and 95.9% (inactive) with UACC-257 melanoma; 90.9% (inactive) and 100% (inactive) with M14 melanoma.

Regarding `Cc1cccc(/C=C\C(=O)c2ccc(Cl)cc2)c1`, the growth with NCI-H23 lung was 93.9% (inactive) and 102% (inactive); with NCI-H226 lung, 112% (inactive) and 100% (inactive); with NCI-H322M lung, 103% (inactive) and 92.6% (inactive); in the test with HOP-62 NSCLC, 109% (inactive) and 113% (inactive); in the test on NCI-H460 lung it was 110% (inactive) and 102% (inactive); in the test with HOP-92 NSCLC, 82.3% (inactive). Also, the growth was 94.2% (inactive) in the test on NCI-H522 lung; 88.8% (inactive) and 85.8% (inactive) in the test with A549/ATCC NSCLC; 82% (inactive) and 74.2% (inactive) in the test on 786-0 renal; 121% (inactive) and 111% (inactive) with COLO 205 colon; 114% (inactive) and 96.5% (inactive) with DU-145 prostate; 77% (inactive) and 20.5% (inactive) in the test with K-562 leukemia. Moreover, the growth in the test on MALME-3M melanoma is 92.5% (inactive); with MDA-MB-231 breast it was 97.6% (inactive) and 116% (inactive); in the test with RXF 393 renal, 112% (inactive) and 97.8% (inactive); with SF-268 CNS, 102% (inactive) and 92.5% (inactive); in the test on SF-295 CNS, 161% (inactive) and 93.9% (inactive); in the test on SF-539 CNS, 101% (inactive). Also, the growth is 105% (inactive) and 109% (inactive) in the test with UACC-257 melanoma; 94.3% (inactive) and 91.1% (inactive) in the test on M14 melanoma.

Turning to `O=C(O)C1(C(=O)O)CCC1.[NH2-].[NH2-].[Pt+2]`, the growth is 104% (inactive) and 87.6% (inactive) in the test with NCI-H23 lung; 99% (inactive) and 98.5% (inactive) with NCI-H226 lung; 99.9% (inactive) and 110% (inactive) with NCI-H322M lung; 98.2% (inactive) and 105% (inactive) in the test with HOP-62 NSCLC; 116% (inactive) and 92.4% (inactive) in the test with NCI-H460 lung; 70.1% (inactive) in the test on HOP-92 NSCLC. Besides, the growth in the test with NCI-H522 lung is 98.3% (inactive) and 76.1% (inactive); with A549/ATCC NSCLC it was 99.3% (inactive) and 97.5% (inactive); in the test on 786-0 renal it was 101% (inactive) and 98.7% (inactive); with COLO 205 colon, 106% (inactive) and 115% (inactive); in the test on DU-145 prostate it was 127% (inactive) and 104% (inactive); with K-562 leukemia it was 65.9% (inactive). Besides, the growth with MALME-3M melanoma is 86.4% (inactive) and 94.2% (inactive); in the test on MDA-MB-231 breast, 94.4% (inactive) and 8.97% (active); in the test with RXF 393 renal, 93.9% (inactive); in the test with SF-268 CNS, 118% (inactive) and 96.4% (inactive); in the test on SF-295 CNS, 103% (inactive) and 96.9% (inactive); in the test with SF-539 CNS it was 100% (inactive) and 89% (inactive). Further, the growth in the test with UACC-257 melanoma is 102% (inactive) and 95.7% (inactive); with M14 melanoma, 99.2% (inactive) and 104% (inactive).

Consider `O=C(/C=C/c1ccccn1)c1ccccc1O`, for which the growth with NCI-H23 lung was 73.9% (inactive) and 81.3% (inactive); in the test with NCI-H226 lung, 93.2% (inactive) and 97.3% (inactive); in the test with NCI-H322M lung, 100% (inactive) and 113% (inactive); with HOP-62 NSCLC, 79.5% (inactive) and 72.2% (inactive); in the test on NCI-H460 lung, 65.2% (inactive) and 101% (inactive); in the test with HOP-92 NSCLC it was 75.5% (inactive) and 34.2% (inactive). The growth in the test on NCI-H522 lung is 67.8% (inactive) and 28.4% (inactive); in the test with A549/ATCC NSCLC, 55.3% (inactive) and 79.7% (inactive); in the test with 786-0 renal, 90.6% (inactive) and 91.4% (inactive); with COLO 205 colon, 63.6% (inactive) and 65.4% (inactive); in the test with DU-145 prostate, 76.4% (inactive) and 71% (inactive); with MALME-3M melanoma, 70.1% (inactive) and 107% (inactive). The growth in the test on MDA-MB-231 breast was 70.4% (inactive) and 95.9% (inactive); with RXF 393 renal, 31.8% (inactive) and 56.4% (inactive); in the test with SF-268 CNS it was 72.4% (inactive) and 61.6% (inactive); in the test with SF-295 CNS, 68.9% (inactive) and 91.6% (inactive); in the test on SF-539 CNS, 42.1% (inactive) and 80.9% (inactive); in the test on UACC-257 melanoma it was 49.9% (inactive) and 84.9% (inactive). The growth with M14 melanoma was 72.5% (inactive) and 82.3% (inactive).

As to `NC(=S)N/N=C(\c1ccc(Br)cc1)C1CC1`, the growth was 94.2% (inactive) and 87.9% (inactive) in the test on NCI-H23 lung; 96.7% (inactive) and 87.6% (inactive) in the test with NCI-H226 lung; 101% (inactive) and 83.7% (inactive) with NCI-H322M lung; 96.4% (inactive) and 87% (inactive) in the test with HOP-62 NSCLC; 104% (inactive) and 102% (inactive) in the test on NCI-H460 lung; 83.2% (inactive) and 92.7% (inactive) in the test with HOP-92 NSCLC. Also, the growth is 98.9% (inactive) with NCI-H522 lung; 103% (inactive) in the test on A549/ATCC NSCLC; 113% (inactive) and 106% (inactive) with 786-0 renal; 98.4% (inactive) and 94.5% (inactive) in the test with COLO 205 colon; 96.8% (inactive) and 107% (inactive) in the test on DU-145 prostate; 38% (inactive) and 43.1% (inactive) in the test with K-562 leukemia. Besides, the growth is 84.3% (inactive) with MALME-3M melanoma; 67.2% (inactive) in the test on MDA-MB-231 breast; 122% (inactive) and 98.1% (inactive) in the test with RXF 393 renal; 97.2% (inactive) and 103% (inactive) with SF-268 CNS; 93.5% (inactive) and 81.8% (inactive) in the test on SF-295 CNS; 99% (inactive) and 100% (inactive) in the test on SF-539 CNS. Moreover, the growth in the test with UACC-257 melanoma was 63.1% (inactive); in the test on M14 melanoma, 88% (inactive) and 84.1% (inactive).

On to `Nc1cc2c(cc1N)-c1ccccc1C2`, for which the growth in the test with NCI-H23 lung was 93.1% (inactive) and 88.3% (inactive); in the test with NCI-H226 lung, 84.3% (inactive) and 88.4% (inactive); in the test on NCI-H322M lung it was 85.4% (inactive) and 95% (inactive); with HOP-62 NSCLC it was 96.6% (inactive) and 104% (inactive); with NCI-H460 lung it was 103% (inactive) and 101% (inactive); in the test on HOP-92 NSCLC it was 84.3% (inactive). In addition, the growth is 15.9% (inactive) and 52.2% (inactive) in the test on NCI-H522 lung; 90.9% (inactive) and 90.4% (inactive) in the test on A549/ATCC NSCLC; 89.3% (inactive) and 99.6% (inactive) in the test with 786-0 renal; 94.8% (inactive) and 93.1% (inactive) in the test on COLO 205 colon; 104% (inactive) and 106% (inactive) with DU-145 prostate; 79.4% (inactive) and 87% (inactive) in the test on K-562 leukemia. The growth in the test with MALME-3M melanoma is 76.5% (inactive) and 103% (inactive); with MDA-MB-231 breast, 64.7% (inactive) and 97% (inactive); with RXF 393 renal, 88.2% (inactive) and 96.4% (inactive); in the test on SF-268 CNS, 86.8% (inactive) and 92.6% (inactive); in the test on SF-295 CNS it was 156% (inactive) and 98.8% (inactive); with SF-539 CNS it was 74.9% (inactive) and 92.5% (inactive). Moreover, the growth was 101% (inactive) and 98.1% (inactive) in the test with UACC-257 melanoma; 97.1% (inactive) and 109% (inactive) in the test on M14 melanoma.

For the compound `CCN(CC)CCc1nc(-c2ccccc2)no1`, the growth with NCI-H23 lung is 83.8% (inactive) and 102% (inactive); in the test with NCI-H226 lung, 85.8% (inactive) and 104% (inactive); in the test with NCI-H322M lung it was 100% (inactive) and 102% (inactive); with HOP-62 NSCLC it was 65.2% (inactive) and 98.6% (inactive); in the test with NCI-H460 lung, 102% (inactive) and 113% (inactive); in the test with HOP-92 NSCLC, 81.5% (inactive) and 109% (inactive). The growth with NCI-H522 lung was 88.5% (inactive); in the test with A549/ATCC NSCLC it was 97.5% (inactive) and 103% (inactive); in the test with 786-0 renal it was 89.5% (inactive) and 101% (inactive); with COLO 205 colon it was 109% (inactive); in the test with K-562 leukemia, 118% (inactive); in the test on MALME-3M melanoma, 86.2% (inactive) and 120% (inactive). The growth in the test on MDA-MB-231 breast is 67.6% (inactive) and 110% (inactive); in the test with RXF 393 renal, 74.5% (inactive) and 113% (inactive); with SF-268 CNS, 79.9% (inactive) and 98.3% (inactive); in the test on SF-295 CNS it was 105% (inactive) and 101% (inactive); in the test with SF-539 CNS, 83.5% (inactive) and 109% (inactive); in the test with UACC-257 melanoma, 87.2% (inactive) and 90.3% (inactive). Also, in the test with M14 melanoma, the growth is 87.9% (inactive) and 98.5% (inactive).
